From publication PMC5540273 (PLoS ONE, 2017)

Columns and labels:
p38-delta = conditions: concentration: 1 μM, replicates: in singlicate; n = 1
p38-gamma = tested on: T1, p38-gamma; conditions: concentration: 1 μM, replicates: in singlicate; n = 1
T1 construct: gene MAPK12
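Also: KINOMEscan kinase panel screen.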

Structure (SMILES) | %Inh (p38-delta) [%] | %Inh (p38-gamma) [%]
OCCCNc1nccc(-c2c(-c3cccc(C(F)(F)F)c3)nn3cc(C(F)(F)F)ccc23)n1 [GW630813] | 20 | 0
CC(C)(C)c1ccc(C(=O)Nc2cn3cc(-c4ccccc4)ccc3n2)cc1 | 34 | 8
Nc1ncnc2c1ncn2-c1cccc2ccccc12 [SKF-97184] | 0 | 0
COc1cc(Nc2nccc(N3CCC(NC(=O)C(C)c4ccc(Cl)cc4)C3)n2)cc(OC)c1OC (centres unmarked) [GSK1379757] | 43 | 1
Cc1ccc(Oc2ccc(Nc3ncnc4cc[nH]c34)cc2C)cn1 | 30 | 35
Fc1cccc(CSc2nnc(-c3ccc4c(c3)CCO4)o2)c1 | 28 | 21
O=C(NCc1cccs1)c1cc(C(=O)c2c(Cl)cccc2Cl)c[nH]1 [GW823670] | 0 | 0
CCc1nc(-c2cccc(C)c2)c(-c2ccncc2)s1 | 0 | 10
COc1cc2nccc(Nc3ccc(OCc4ccc(NC(C)=O)cc4)cc3)c2cc1OC.Cl [GW440135] | 24 | 0
O=C(NCCNc1ccnc(Nc2ccc(F)cc2)n1)Nc1ccc2c(c1)OCO2 [GSK1379882] | 37 | 19
O=c1cc(N2CCOCC2)nc2n(Cc3ccc(F)c(Cl)c3)ccn12 [GSK2297099] | 36 | 0
COc1ccc(CNC(=O)NC2CCN(c3ccnc(Nc4ccc(F)cc4)n3)C2)cc1 (centres unmarked) [GSK1379706] | 38 | 4
CCC(=O)c1c(-c2ccccc2)c2cc(Cl)ccc2c(=O)n1Cc1cc(C(=O)NC2CC2)n(C)n1 | 35 | 9
CCS(=O)c1ccc(-c2coc3ccc(-c4nnc(C)o4)cc23)cc1 (centres unmarked) | 11 | 0
Cc1cccc(-c2cc(-c3c[nH]nc3-c3ccccn3)ccn2)c1 [GW679395] | 44 | 12
Cc1cccc(-c2nc(Nc3ccc4c(cnn4C)c3)c3ccccc3n2)n1 [GW876731] | 0 | 16
CN1C(=O)C(Nc2ccccc2)=C(c2ccccc2)C1=O [SB-300079] | 0 | 0
Nc1ncnc2c1ncn2-c1cccc(F)c1 [SKF-97560] | 0 | 48
COC(=O)c1c(-c2ccccc2)c2cc(Br)ccc2c(=O)n1Cc1ccc(NC(=O)CCC(=O)O)cc1 | 28 | 21

Structure (SMILES) | %Inh (p38-delta) [%] | %Inh (p38-gamma) [%]
CCc1ccc(-c2ccc3c(c2)-c2nn(C)cc2S(=O)(=O)N3C)cc1 | 22 | 9
COc1cc(Nc2nccc(N3CCC(NC(=O)C4COc5ccccc5O4)C3)n2)cc(OC)c1OC (centres unmarked) [GSK1379761] | 34 | 39
Nc1nccc2scc(-c3ccc4c(c3)CCN4C(=O)Cc3ccccc3)c12 [GSK2576924] | 19 | 5
Cc1ccc(-c2ccc3c(ccc4sc5c(c43)NC[C@@H](C)N=C5N(C)C)n2)cn1 | 10 | 14
Cl.c1ccc(Cn2cnc3cc(Nc4ncnc5ccccc45)ccc32)cc1 [GW272142] | 39 | 0
Cc1nn2c(=O)cc(N3CCOCC3)nc2n1Cc1cccc(Cl)c1Cl [GSK2342769] | 17 | 0
CCC(=O)c1c(-c2ccccc2)c2cc(Cl)ccc2c(=O)n1Cc1cc(S(C)(=O)=O)n(CCC(C)(C)O)n1 | 32 | 26
Cn1c(=O)c(F)c(Nc2ccc(I)cc2F)c2c(=O)n(OC[C@H](O)CO)cnc21 | 0 | 39
CCn1c(-c2ccoc2)nc2cnccc21 [SB-733887] | 25 | 12
O=C(Nc1n[nH]c2cc(-c3ccccc3F)ccc12)C1CC1 [SB-733371] | 0 | 19
COc1cc(OC)cc(-c2cc3cnc(N)nc3nc2NC(=O)NC(C)(C)C)c1 | 0 | 9
COc1cc2ncn(-c3cc(OCc4ccncc4)c(C(N)=O)s3)c2cc1OC [GSK336313] | 42 | 0
COc1ccc(-c2cc3c(C)nc(N)nc3n([C@H]3CC[C@H](OCCO)CC3)c2=O)cn1 | 13 | 0
CCS(=O)(=O)c1ccc(OC)c(Nc2ncc(-c3ccc(F)cc3)o2)c1.Cl [GW591947] | 43 | 6
CCCNC(=O)Nc1ccc(Oc2ncnc3ccn(C)c23)cc1 | 4 | 3
Nc1ncnc2c1ncn2-c1ccc(Cl)cc1 [AH2635] | 32 | 0
O=C1NC(=O)C(c2ccccc2)=C1Nc1cccc(O)c1 [SB-390534] | 0 | 15
CCC(=O)c1c(-c2ccccc2)c2cc(Cl)ccc2c(=O)n1Cc1ccc(C(=O)O)cc1 | 4 | 0
